According to PubChem BioAssay AID620 (Sanford-Burnham Center for Chemical Genomics, 2007):
Hit rate of the full screen: of about 87,000 compounds, about 360 (0.41%) were called active. The list comes from a sample in which actives are over-represented; it also holds similar structures and randomly drawn compounds. A number with no mark means an inactive call. Rule as the data show it: active = cytotoxicity above about 50%; inactive = the rest.

experiment: cytotoxicity in HT1080 fibrosarcoma cells, cell-based, fluorescence readout (AID 620); settings: HT1080 viability, at 10 µM, stronger effect = higher value;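 also: cells exposed to compound overnight then 4 h with Alamar Blue; 0% = vehicle DMSO and 100% = killing control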

SMILES	cytotoxicity
N#CC1=C2SCC(O)(c3ccccc3)N2C(=O)CC1c1ccccc1F (stereo unspecified)	4.1%
COCCOC(=O)c1[nH]c2c(c1C)C(=O)CC(c1ccc(N(C)C)cc1)C2 (stereo unspecified)	-0.7%
Nc1ccc(C(=O)N2CCCC2)cc1	13%
CC(=O)N(c1ccc(Cl)cc1)c1c[nH]c2ccccc12	3.1%
COc1ccc(C(=O)N2CCN(c3cccc(Cl)c3)CC2)cc1	-4.7%
CCSC1=C(C#N)C(c2ccc(C)s2)CC(=O)N1 (stereo unspecified)	0.8%
C/C=C/COC(=O)c1[nH]c2c(c1C)C(=O)CC(c1ccco1)C2 (stereo unspecified)	65.5% (active)
COC(=O)C1CC(=O)N(CCc2c[nH]c3ccccc23)C1 (stereo unspecified)	2.6%
O=C(COC(=O)c1cnccn1)NCCc1ccccc1	-15.3%
O=C(Nc1cccnc1)c1cc(-c2ccccc2)on1	8.8%
COc1ccc(CCn2c(-n3nc(C)cc3C)nc3c2c(=O)[nH]c(=O)n3C)cc1	55.6% (active)
COc1ccc(CCNC(=O)CSc2nnnn2-c2ccccc2OC)cc1OC	1%
c1ccc2c(c1)c1c3n2CCNC3CCC1 (stereo unspecified)	-2.4%
COc1ccc2nc(NC(=O)c3cccc(OCc4c(C)noc4C)c3)sc2c1	57.3% (active)
CCOc1ccc(-c2cc(C(=O)N3CCN(C)CC3)c3ccccc3n2)cc1	3.8%
Cc1ccc(C(=O)N2CCC(C(N)=O)CC2)cc1C	-2.5%
O=C(CSc1ncn(-c2ccccc2)n1)c1cccs1	-3.1%
COc1ccc(OC)c(Nc2cc(C)nc3ccccc23)c1	20.6%
CC1=CC(C)(C)Nc2ccc(OC(=O)CN3C(=O)C4CCCCC4C3=O)cc21 (stereo unspecified)	-1%
CCn1ncc(C2=NOC(C(=O)NCC(C)C)C2)c1C (stereo unspecified)	1.4%
COc1cc(CC(=O)NCc2ccc3c(c2)OCO3)cc(OC)c1OC	3.1%
Cn1c(C(=O)N2CCC(C(=O)N3CCOCC3)CC2)cc2sccc21	4.3%
CN(C)CCNC(=O)c1coc(=O)c(Br)c1	-5.5%
COC(=O)c1ccccc1NC(=O)Cn1c(-c2nonc2N)nc2ccccc21	32%
COc1ccc(C(=O)CSc2nc(SC)ns2)cc1OC	7.5%
CCOc1ccc(-c2cc(C(=O)N3CCN(c4ccccn4)CC3)c3ccccc3n2)cc1	52.4% (active)

SMILES	cytotoxicity
Cc1ccc(NC2=C/C(=N\S(=O)(=O)c3cccs3)c3ccccc3C2=O)c(C)c1	61.6% (active)
CCOc1ccc2nc(NC(=O)C3CCN(c4cnccn4)CC3)sc2c1	-5.6%
Cc1ccc(NC2=NCC(=O)N2Cc2ccccc2)c(C)c1	-14.9%
COc1ccc(-c2n[nH]c(C)c2-c2ccc(Cl)cc2)c(O)c1	-10.8%
Cn1c(SCC(=O)NC2CCCC2)nnc1-c1ccc(S(=O)(=O)N2CCOCC2)cc1	4.3%
CCCCn1c(N)c(N(CC)C(=O)c2ccc3c(c2)S(=O)(=O)c2ccccc2C3=O)c(=O)[nH]c1=O	-1.2%
CC(=O)NC1=NN(C(C)=O)C(C)(c2cccs2)S1 (stereo unspecified)	65.3% (active)
COc1ccc(C2=NOC(C(=O)NCc3ccc(F)cc3)C2)cc1 (stereo unspecified)	7%
CCn1cc(C(=O)NCc2cccs2)c(=O)c2ccc(C)nc21	-4%
COc1ccc(NC(=O)CCN2CCCCC2)cc1	9%
COc1ccccc1NC(=O)CSc1nnc(COc2ccc(Cl)cc2)n1Cc1ccco1	-2%
O=C(Cc1ccc(F)cc1)NCCc1ccccc1	-6.5%
COc1ccc(S(=O)(=O)Nc2ccc(N(C)C(C)=O)cc2)cc1	4.3%
Oc1cccc2ccc(Nc3ccccn3)nc12	60.9% (active)
CCOC(=O)N1CCN(C(=O)c2cnsn2)CC1	-5.1%
COc1cccc(-n2nnnc2SCC(=O)NC2CCCC2)c1	-4.7%
O=C(O)CCc1ccc(-c2cccs2)n1CCC(=O)O	-6.8%
CCn1c(CSc2nc3ccccc3n2C)nc2ccccc21	27.6%
Cc1ccc(-n2c(SCC(=O)OC(C)C)nnc2-c2cnccn2)cc1	0.6%
CSCC[C@H](Nc1ncnc2sc(C)c(C)c12)C(=O)O	-6%
Cc1cccc(NC(=S)N2N=CCC2c2ccccc2)c1 (stereo unspecified)	-1.4%
CCCN1CCN(C(c2cc3cc4c(cc3[nH]c2=O)OCO4)c2nnnn2C(C)(C)C)CC1 (stereo unspecified)	1.4%
Cc1nn(Cc2ccc(F)cc2)c(C)c1NC(=O)c1cnn2c1NC(c1cccs1)CC2C(F)(F)F (stereo unspecified)	11%
Cc1ccc2c(c1)[C@H]1OCC[C@H]1[C@@H](c1ccncc1)N2	-2.2%
COc1cccc(N2CCN(C(=O)c3[nH]c(C)c(C(C)=O)c3C)CC2)c1	51% (active)
C=CCSc1ncc(C#N)c(N)n1	14.9%

SMILES	cytotoxicity
O=C(CCn1c(=O)sc2ccccc21)NCc1ccccc1	0%
CCN(CC)c1ccc(-c2nn3c(-c4n[nH]c5c4CCC5)nnc3s2)cc1	55.1% (active)
CSc1cc(-c2ccccc2)n(Cc2ccccc2Cl)c(=O)c1C#N	57.5% (active)
CCn1c(CC(=O)Nc2ccc(C)c(Cl)c2)nnc1SCC(=O)Nc1nc(C)cs1	-12.9%
CCCCNC(=O)c1ccc2c(c1)N(CC)C(=O)c1ccccc1S2(=O)=O	-4.4%
CC1C(=O)CCN(C(C)C)C1C (stereo unspecified)	-13.7%
Cn1c(=N)n(CC(=O)O)c2ccccc21	0.2%
Cc1c(C(=O)Nc2nnc(C(F)(F)F)s2)oc2ccccc12	82.5% (active)
CCC(C(=O)NC1CCCC1)N(Cc1cccs1)C(=O)Cn1nnc(-c2ccc(OC)c(OC)c2)n1 (stereo unspecified)	-0.6%
CC(=O)N1[C@H](Cc2ccccc2)C=C[C@]1(C)C(=O)O	6.6%
O=C(c1ccccc1F)N1CCN(c2cccc(C(F)(F)F)c2)CC1	-6.8%
CCCCCn1c(=O)[nH]c2cc(C(=O)NCCCN3CCCCC3)ccc2c1=O	-6%
Cc1cc(NC(=O)C2CC(c3ccc(Cl)cc3)=NO2)no1 (stereo unspecified)	-7.6%
O=C(Nc1ccc(N2CCOCC2)c(Cl)c1)c1ccc(Br)o1	51.4% (active)
COc1ccccc1-n1cnc2cc(C(=O)NCc3ccco3)ccc21	-2.4%
COC(=O)c1cc2ccsc2n1CC(=O)N(C)c1ccccc1	-3.5%
COc1ccc(C(=O)SC2=NCCS2)cc1	-11.1%
CCc1nc2c(sc3nc4c(cc32)COC(C)(C)C4)c(=O)n1Cc1ccco1	1.2%
CCOC(=O)c1[nH]c(C)c(C(=O)NCc2ccc(C)cc2)c1C	-8.9%
CCOc1ccc(/C=C2/SC(=S)N(n3c(C)ccc3C)C2=O)cc1	-16.1%
Cn1c(=N)n(CC(O)c2cccc3ccccc23)c2ccccc21 (stereo unspecified)	57.8% (active)
Cc1cc(NC(=O)CSc2nnc3c(C)cc4c(C)ccc(C)c4n23)no1	58.9% (active)
COc1ccccc1NC(=O)c1ccc(NS(C)(=O)=O)cc1	-6.8%
Cc1nnc(Sc2nc3c(c(=O)[nH]c(=O)n3C)n2Cc2ccccc2Cl)s1	1%
COc1ccccc1NC(=S)NNC(=O)c1ccc(Cl)cc1Cl	-4%
CC(C)(C)c1cc(NCCCn2ccnc2)n2ncc(-c3ccc(Cl)cc3)c2n1	-4.9%

SMILES	cytotoxicity
CCOc1ccccc1-n1c(SCC(N)=O)nnc1-c1cccnc1	7.9%
O=C(O)c1cccc(CN2C(=O)CSC2=O)c1	3.1%
Cc1ccc2c(c1)c1c3n2CCN(C(=O)Cn2c(-c4ccccc4)noc2=O)C3CCC1 (stereo unspecified)	4.8%
COc1cccc(OCCSc2nnc3sc4ccccc4n23)c1	12.4%
COc1ccc2cc(-c3nc4ccccc4n3C)c(=O)oc2c1	-1.5%
COc1ccc(C2C(C#N)=C(N)Oc3cc(O)ccc32)cc1OC (stereo unspecified)	-13.3%
CC(=O)N1CCCc2cc(S(=O)(=O)N(CC(C)C)CC(C)C)ccc21	-25.7%
Cc1cc(NC(=O)COC(=O)c2ccc(S(=O)(=O)N3CCCc4ccccc43)cc2)no1	52.4% (active)
CO/N=C/C(=N\Nc1ccc(C)cc1)C(=O)c1ccc(OC)cc1	53.7% (active)
Nc1nonc1C(=O)NCCNCc1cc(Br)ccc1OCc1ccc(F)cc1	21.8%
CC(=O)n1cc(Nc2ccccc2C(=O)O)c2ccccc21	0.2%
CCn1ncc(Br)c1C(=O)Nc1ccc(C(=O)OC(C)C)cc1	-9.8%
COc1ccc(CNC(=O)C2CC(c3ccc(OC)cc3)=NO2)cc1 (stereo unspecified)	-0.6%
O=c1oc2c(CN3CCOCC3)c(O)c(Cl)cc2c2c1CCC2	7.1%
CCSc1nnc(NC(=O)c2cccs2)s1	-4.1%
COc1ccc(C2CC(=O)c3cnc(N4CCN(Cc5ccccc5)CC4)nc3C2)cc1 (stereo unspecified)	22.6%
Cc1cccc2cc3c(N)c(C#N)sc3nc12	2.6%
C=C(C)CSc1nc(C)c(Cc2ccccc2)c(=O)[nH]1	-0.4%
Cc1[nH]nc2c1C(C(C)C)C(C#N)=C(N)O2 (stereo unspecified)	11.3%
CCOc1ccccc1N1CCN(C(=O)C2c3ccccc3Oc3ccccc32)CC1	-0.5%
CCOc1ccc(S(=O)(=O)N2CCN(C)CC2)c(C)c1C	11.2%
O=C(NCCc1c[nH]c2ccccc12)c1cnc2sccn2c1=O	-1.9%
Cc1ccc2c(c1)c1c3n2CCN(C(=O)C2CC2)C3CCC1 (stereo unspecified)	-15.3%
